Values joined by “and” are separate entries in the source; they are usually repeats but may differ in a detail not shown here. Equal entries are not always repeated. The source holds several records for some structures; these can differ, active in one and inactive in another. Active and inactive are the calls of the source. The calls were made as follows: active = hit-call score of the fitted dose curve at least 0.9, where 1 is the maximum; inactive = score below 0.9.

Read-out in this experiment: Plasminogen activator inhibitor-1 (PAI1), SERPINE1 (gene 5054)
Nature of the experiment: BSK_MyoF_PAI1: BioMAP Diversity Plus: MyoF Assay for Plasminogen activator inhibitor-1 (PAI1) Biomarker Activity (AID 2284256). The note with it: primary human lung fibroblasts. On the procedure: BSK_MyoF is a cell-based, multiplexed-readout assay that uses lung fibroblasts, […], with measurements taken at 24 hours after chemical dosing in a microplate: 96-well plate.BSK_MyoF_PAI1 is an assay component measured in the BSK_MyoF assay. It measures PAI-1 antibody related to regulation of gene expression using ELISA technology.Data from the assay component BSK_MyoF_PAI1 was analyzed at the endpoint, BSK_MyoF_PAI1, in the positive analysis fitting direction relative to DMSO as the negative control and baseline of activity. Using a type of binding reporter, gain or loss-of-signal activity can be used to understand protein changes. To generalize the intended target to other relatable targets, this assay endpoint is annotated to the 'cytokine' intended target family, where the subfamily is 'plasmogen activator inhibitor'.
The levels of cell surface (or secreted, indicated by the prefix "s") biomarker endpoints were measured by ELISA. Overt cytotoxicity to cells in confluent adherent cultures (all systems other than the BT system) was assessed by measuring total protein levels using sulforhodamine B (SRB) staining in parallel cultures at the time of biomarker measurements, indicated as SRB endpoints. For proliferation assays for adherent cell types, individual cell types are cultured at sub-confluence and relative cell numbers quantified by SRB staining at time points optimized for each system (48 h: 3C and CASM3C systems; 72 h: BT and HDF3CGF systems; 96 h: SAg system). SRB was performed by staining cells with 0.1% SRB after fixation with 10% TCA and reading wells at 560 nm.Viability and proliferation of PBMC (T cells) was quantified by Alamar Blue reduction for the SAg and BT systems. For PBMC viability (referred to as PBMC Cytotoxicity within the assay endpoint names), cells were plated (75,000/well in a 96-well plate) and then chemical samples added for 1 h before addition of activators, SEB and TSST-1 (20 ng/mL final concentration each). Cells were incubated for 90 h. Then, Alamar Blue (20 uL/well) (Invitrogen, Cat DAL1100) was added for 6 h, and the plates were read with a fluorescence microplate reader at 546/580 nm (excitation/emission). For PBMC proliferation, cells were plated and activated as above but incubated for only 16 h prior to addition of Alamar Blue. Plates were read after 6 h.
Consider `Nc1cc([N+](=O)[O-])cc(Cl)c1O`, for which the outcome was inactive.
As to `OCC(O)CC(F)(F)C(F)(F)C(F)(F)C(F)(F)F` (stereo not given), the result was inactive.
Consider `O=C(O)CCC(F)(F)C(F)(F)C(F)(F)C(F)(F)C(F)(F)C(F)(F)C(F)(F)F`, for which the result was inactive.
In the case of `O=C(c1ccccc1)c1ccc(O)cc1O`, the outcome was inactive.
On to `NCC(F)(F)C(F)(F)C(F)(F)C(F)(F)C(F)(F)C(F)(F)F`, for which the result was inactive.
Usually AC50 stands for the concentration at which the activity in the assay is half-maximal. Consider `C=C(C)C(=O)OCC(F)(F)C(F)(F)C(F)(F)C(F)F`, for which the AC50 is 0.222 µM (active) and the result was inactive.
Regarding `C[C@]12CC[C@H]3C(=CCc4cc(O)ccc43)[C@@H]1CCC2=O`, the result was inactive.
On to `Cc1ccc(S(=O)(=O)C(I)I)cc1`, for which the AC50 is 8.61 µM (active).
Regarding `O=C(O)C(F)(F)C(F)(F)C(F)(F)OC(F)(F)F`, the outcome was inactive.
For the compound `CC1=CC2C3C=CC(C3)C2C1C` (stereo not given), the outcome was inactive.
As for `C=CC(=O)OCC(F)(F)C(F)(F)C(F)(F)C(F)(F)C(F)(F)C(F)(F)C(F)(F)C(F)F`, the outcome was inactive.
`CCN(CCO)S(=O)(=O)C(F)(F)C(F)(F)C(F)(F)C(F)(F)C(F)(F)C(F)(F)C(F)(F)C(F)(F)F`: the result was inactive and the AC50 was 55.1 µM (active).
For `NCC(F)(F)C(F)(F)C(F)(F)C(F)(F)C(F)(F)C(F)(F)C(F)(F)C(F)(F)F`, the outcome was inactive.
Same read-out and setting: the value for `CO[Si](C)(CCC(F)(F)C(F)(F)C(F)(F)C(F)(F)C(F)(F)C(F)(F)F)OC` was “inactive”; that for `O=C(Cl)C(F)(F)C(F)(F)C(F)(F)C(F)(F)C(F)(F)C(F)(F)F` was “inactive”.
The same measure, in the same setting: the value for `O=C(O)CCC(F)(F)C(F)(F)C(F)(F)F` was “inactive”.
In the case of `OCC(F)(F)C(F)(F)C(F)(F)CO`, the outcome was inactive.
On the same count and under the same terms, under `O=C=NCc1cccc(CN=C=O)c1` stands “inactive”.
On the same count and under the same terms, under `OCC(F)(F)C(F)(F)C(F)(F)C(F)(F)C(F)(F)C(F)(F)C(F)(F)C(F)(F)CO` stands “inactive”.
Same read-out and setting: the value for `NC(=O)C(F)(F)C(F)(F)C(F)(F)C(F)(F)C(F)(F)C(F)(F)C(F)(F)F` was “inactive”; that for `CC(C)(C)c1cc(CCC(=O)NCCCCCCNC(=O)CCc2cc(C(C)(C)C)c(O)c(C(C)(C)C)c2)cc(C(C)(C)C)c1O` was “inactive”.
For `O=C(O)C(F)(F)C(F)(F)C(F)(F)OC(F)(C(F)(F)F)C(F)(F)F`, the result was inactive.
For `O=C(O)C(F)(F)OC(F)(F)C(F)(F)OC(F)(F)C(F)(F)OC(F)(F)F`, the result was inactive.
Turning to `FC(F)(F)C(F)(F)C(F)(F)C(F)(F)C(F)(F)C(F)(F)CC[Si](Cl)(Cl)Cl`, the outcome was inactive.
Regarding `O=S(=O)(O)CCC(F)(F)C(F)(F)C(F)(F)C(F)(F)F`, the result was inactive.
Still for that read-out and setting: under `CCN(CC)c1ccc(N=Nc2ccccc2)cc1` stands “inactive”; under `NC(=O)C(F)(F)C(F)(F)C(F)(F)C(F)(F)C(N)=O`, “inactive”; under `OCC(F)(F)C(F)(F)C(F)(F)C(F)(F)C(F)(F)C(F)(F)CO`, “inactive”.
For `O=C1C=CC(=O)N1c1ccc(Cc2ccc(N3C(=O)C=CC3=O)cc2)cc1`, the AC50 is 5.09 µM (active).
As for `CCOC(=O)CC(=O)C(F)(F)C(F)(F)F`, the result was inactive.
Same read-out and setting: under `CCN(CC)c1ccc2c(c1)Oc1cc(N(CC)CC)ccc1C21OC(=O)c2ccccc21` stands “inactive”; under `NC(=O)C(F)(F)C(F)(F)C(F)(F)C(F)F`, “inactive”.
Turning to `COC(F)(C(F)F)C(F)(F)F` (stereo not given), the result was inactive.
Still for that read-out and setting: under `O=C(O)C(F)(F)C(F)(F)C(F)(F)C(=O)O` stands “inactive”.
Take `OCCCC(F)(F)C(F)(F)C(F)(F)C(F)(F)C(F)(F)C(F)(F)C(F)(F)C(F)(F)F`: the AC50 is 16.5 µM (active) and 11.1 µM (active).
On the same count and under the same terms, under `Cc1cc(C)c(O)c(C(C)(C)C)c1` stands 36.4 µM (active).
Take `FC(F)(F)C(F)(F)C(F)(F)CC1CO1` (stereo not given): the result was inactive.
On the same count and under the same terms, the value for `C=CC(=O)OCCC(F)(F)C(F)(F)C(F)(F)C(F)(F)F` was “inactive”.
